In PubChem BioAssay (Tox21):
Where “and” joins values, the source holds several entries; their conditions need not be identical. Equal entries are not always repeated. Results filed as inconclusive are left out. Where a call stands in place of a potency, no number is given. Calls of active or inactive are those of the source. Unless noted, calls follow the shape of the dose curve; as a rule, active = well fitted curve in the direction sought with a large enough effect in the repeat runs; inconclusive = weak or mixed curves; inactive = no such curve, though single readings can be large; an effect the other way counts as inactive or inconclusive.

How the values were obtained:
[1] = qHTS assay to test for compound auto fluorescence at 535 nm (green) in HEK293 cells (AID 720680)
[2] = qHTS assay to test for compound auto fluorescence at 460 nm (blue) in HEK293 cell free culture (AID 720681)
Outline: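 Compounds were added to cell-free DMEM with 10% FBS and fluorescence read directly. The blue channel used 405 nm excitation and 460 nm emission, with triamterene as the reference fluorophore.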

[3] = qHTS assay to test for compound auto fluorescence at 535 nm (green) in HEK293 cell free culture (AID 720682)
Outline: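 Steps: dispense DMEM/10% FBS into empty wells; pin in compound or DMSO; measure fluorescence at 485/535 nm. Values are fluorescein equivalents.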

[4] = qHTS assay to test for compound auto fluorescence at 590 nm (red) in HEK293 cell free culture (AID 720683)
Outline: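 Cell-free wells of DMEM with 10% FBS received compound, and intrinsic fluorescence was read at excitation/emission 540/590 nm. Values expressed as equivalence to Rose Bengal sodium.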

[5] = qHTS assay to test for compound auto fluorescence at 590 nm (red) in HepG2 cell free culture (AID 720684)
Outline: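 Auto fluorescence equivalency versus Rose Bengal sodium, red channel Ex/Em 540/590 nm; compounds in cell-free MEM/10% FBS; DMSO vehicle control.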

[6] = qHTS assay to test for compound auto fluorescence at 460 nm (blue) in HepG2 cell free culture (AID 720685)
Outline: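 Cell-free plates of MEM plus 10% FBS received 23 nL compound or DMSO vehicle; blue-channel (405/460 nm) intensity scored against triamterene as reference fluorophore.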

[7] = qHTS assay to test for compound auto fluorescence at 535 nm (green) in HepG2 cell free culture (AID 720686)
[8] = qHTS assay to test for compound auto fluorescence at 460 nm (blue) in HepG2 cells (AID 720687)
Outline: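 HepG2 cells in MEM with 10% FBS, attached overnight at 37 C, were exposed to compound or DMSO for 1 hr at 37 C, 5% CO2. Blue fluorescence was read at 405/460 nm, with triamterene as reference fluorophore.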

[9] = molecular target: Glucocorticoid receptor (Homo sapiens) (UniProt P04150); test: qHTS assay to identify small molecule agonists of the glucocorticoid receptor (GR) signaling pathway (AID 720691; active = well fitted activation curve with a large enough effect in the signal ratio in the repeat runs, not every such curve was filed as active; the % refers to the signal ratio)
Chain of Glucocorticoid receptor (Homo sapiens) (P04150 whole entry, looked up): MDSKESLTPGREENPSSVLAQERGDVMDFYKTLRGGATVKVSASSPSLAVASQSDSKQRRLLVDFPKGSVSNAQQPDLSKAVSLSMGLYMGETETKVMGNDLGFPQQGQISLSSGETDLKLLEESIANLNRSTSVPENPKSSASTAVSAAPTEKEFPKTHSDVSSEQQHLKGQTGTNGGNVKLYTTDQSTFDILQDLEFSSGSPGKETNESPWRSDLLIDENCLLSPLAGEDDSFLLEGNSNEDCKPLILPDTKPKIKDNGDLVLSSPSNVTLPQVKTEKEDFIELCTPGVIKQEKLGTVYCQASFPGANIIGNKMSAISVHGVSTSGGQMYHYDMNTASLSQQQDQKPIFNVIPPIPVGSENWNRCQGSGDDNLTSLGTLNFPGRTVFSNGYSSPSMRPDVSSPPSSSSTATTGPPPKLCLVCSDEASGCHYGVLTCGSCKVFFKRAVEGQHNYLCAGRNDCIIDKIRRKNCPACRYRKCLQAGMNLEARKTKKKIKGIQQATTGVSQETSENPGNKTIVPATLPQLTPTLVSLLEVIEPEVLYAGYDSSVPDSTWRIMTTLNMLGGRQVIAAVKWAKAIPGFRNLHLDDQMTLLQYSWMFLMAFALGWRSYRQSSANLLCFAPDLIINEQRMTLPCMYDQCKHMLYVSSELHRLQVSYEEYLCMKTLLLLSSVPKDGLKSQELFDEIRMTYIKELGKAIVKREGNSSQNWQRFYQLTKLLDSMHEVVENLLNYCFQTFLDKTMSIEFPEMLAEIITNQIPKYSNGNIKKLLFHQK
Outline: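 HeLa GR-bla reporter line; cells pre-incubated 4 h, compound in DMSO 18 h at 37 C; LiveBLAzer B/G FRET substrate 2 h RT; fluorescence intensity read-out.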

[10] = qHTS assay to identify small molecule antagonists of the glucocorticoid receptor (GR) signaling pathway - cell viability counter screen (AID 720693); also: nearly all actives have a fitted effect of over 55% in size; also: potency is read from the fitted curve at half-maximal effect
[11] = qHTS assay for identifying genotoxic compounds that show differential cytotoxicity against isogenic chicken DT40 cell lines with known DNA damage response pathways - wild type cell line (AID 743012); also: nearly all actives have a fitted effect of over 60% in size; also: potency is read from the fitted curve at half-maximal effect
Outline: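 CellTiter-Glo luminescence readout of viability in wild type DT40 cells after 40 h compound exposure at 37 C/5% CO2; 300 cells/well; reagent incubated 30 min at room temperature before reading.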

[12] = qHTS assay for identifying genotoxic compounds that show differential cytotoxicity against isogenic chicken DT40 cell lines with known DNA damage response pathways - Rev3 mutant cell line (AID 743014); also: nearly all actives have a fitted effect of over 55% in size; also: potency is read from the fitted curve at half-maximal effect
[13] = qHTS assay for identifying genotoxic compounds that show differential cytotoxicity against isogenic chicken DT40 cell lines with known DNA damage response pathways - Rad54/Ku70 mutant cell line (AID 743015); also: nearly all actives have a fitted effect of over 60% in size; also: potency is read from the fitted curve at half-maximal effect
[14] = qHTS assay to identify small molecule antagonists of the androgen receptor (AR) signaling pathway - cell viability counter screen (AID 743033; also: nearly all actives have a fitted effect of over 45% in size; also: potency is read from the fitted curve at half-maximal effect)
[15] = qHTS assay to identify small molecule antagonists of the androgen receptor (AR) signaling pathway using the MDA cell line - cell viability counter screen (AID 743041; also: nearly all actives have a fitted effect of over 45% in size; also: potency is read from the fitted curve at half-maximal effect)
Outline: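 Compound exposure lasted 16 h at 37C in MDA-kb2 AR-luc cells stimulated with R1881. Protease-based CellTiter-Fluor reagent was applied for the final 30 min and fluorescence measured.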

[16] = molecular target: Androgen receptor (Homo sapiens) (UniProt P10275); test: qHTS assay to identify small molecule agonists of the androgen receptor (AR) signaling pathway using the MDA cell line (AID 743040; also: nearly all actives have a fitted effect of over 20% in size)
Chain of Androgen receptor (Homo sapiens) (P10275 whole entry, looked up): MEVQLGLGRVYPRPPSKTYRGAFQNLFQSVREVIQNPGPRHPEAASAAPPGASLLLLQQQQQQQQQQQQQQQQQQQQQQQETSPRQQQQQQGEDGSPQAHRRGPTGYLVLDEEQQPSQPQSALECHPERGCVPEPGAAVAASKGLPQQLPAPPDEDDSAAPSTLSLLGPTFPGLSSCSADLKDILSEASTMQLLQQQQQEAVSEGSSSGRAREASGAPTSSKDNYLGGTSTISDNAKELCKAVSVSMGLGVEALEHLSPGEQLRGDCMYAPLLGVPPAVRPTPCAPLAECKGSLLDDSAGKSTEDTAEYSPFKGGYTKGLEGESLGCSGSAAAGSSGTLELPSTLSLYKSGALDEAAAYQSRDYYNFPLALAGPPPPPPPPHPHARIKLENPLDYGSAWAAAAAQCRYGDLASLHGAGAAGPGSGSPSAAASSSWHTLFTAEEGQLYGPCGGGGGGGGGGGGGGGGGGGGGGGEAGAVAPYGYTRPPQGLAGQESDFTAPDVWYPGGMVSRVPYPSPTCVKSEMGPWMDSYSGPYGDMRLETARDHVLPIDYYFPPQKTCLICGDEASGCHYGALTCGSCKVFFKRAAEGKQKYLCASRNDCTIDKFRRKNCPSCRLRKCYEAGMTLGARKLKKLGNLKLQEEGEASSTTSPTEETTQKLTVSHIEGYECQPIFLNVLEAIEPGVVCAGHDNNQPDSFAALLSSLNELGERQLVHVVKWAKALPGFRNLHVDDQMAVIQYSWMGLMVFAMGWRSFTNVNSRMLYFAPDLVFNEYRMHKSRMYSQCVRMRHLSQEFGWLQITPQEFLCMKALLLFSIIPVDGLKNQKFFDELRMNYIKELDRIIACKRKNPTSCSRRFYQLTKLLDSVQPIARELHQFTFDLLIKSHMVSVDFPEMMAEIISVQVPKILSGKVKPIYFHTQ
Outline: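 Testing was done with the MDA-kb2 AR-luc line, a human breast carcinoma stably transfected with MMTV-luciferase containing AR and GR response elements. Cells were exposed 16 h at 37C before ONE-Glo luminescence detection.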

[17] = molecular target: Androgen receptor (Homo sapiens) (UniProt P10275); test: qHTS assay to identify small molecule antagonists of the androgen receptor (AR) signaling pathway using the MDA cell line (AID 743042; also: nearly all actives have a fitted effect of over 55% in size; also: potency is read from the fitted curve at half-maximal effect)
Outline: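 MDA-kb2 breast carcinoma cells carrying MMTV-luciferase (AR/GR responsive) were co-treated with compounds and the agonist R1881 for 16 h at 37C. Inhibition read as ONE-Glo luminescence; CellTiter-Fluor fluorescence measured in parallel for cytotoxicity.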

[18] = molecular target: Glucocorticoid receptor (Homo sapiens) (UniProt P04150); test: qHTS assay to identify small molecule antagonists of the glucocorticoid receptor (GR) signaling pathway (AID 720692; active = well fitted inhibition curve with a large enough effect in the signal ratio in the repeat runs, not every such curve was filed as active; the % refers to the signal ratio; also: potency is read from the fitted curve at half-maximal effect)
Outline: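 Read-out: beta-lactamase FRET substrate fluorescence, 2 h at room temperature, in HeLa cells stably carrying a GRE-driven bla reporter. Compounds were co-incubated with 5 nM dexamethasone agonist (final) for 18 h at 37 C.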

[19] = molecular target: Androgen receptor (Homo sapiens) (UniProt P10275); test: qHTS assay to identify small molecule antagonists of the androgen receptor (AR) signaling pathway (AID 743035; active = well fitted inhibition curve with a large enough effect in the signal ratio in the repeat runs, not every such curve was filed as active; the % refers to the signal ratio; also: potency is read from the fitted curve at half-maximal effect)
Outline: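 AR-bla HEK293 reporter cells; 4 h settle at 37C/5% CO2; compound + R1881 agonist, 16 h at 37C; LiveBLAzer B/G FRET substrate 2 h RT; fluorescence intensity read. qHTS format.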

[20] = molecular target: Androgen receptor (Homo sapiens) (UniProt P10275); test: qHTS assay to identify small molecule agonists of the androgen receptor (AR) signaling pathway (AID 743036; active = well fitted activation curve with a large enough effect in the signal ratio in the repeat runs, with a control signal flat, not every such curve was filed as active; the % refers to the signal ratio)
Outline: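 Reporter line: GeneBLAzer AR-UAS-bla-GripTite (HEK293). Steps: plate cells, 4 h rest, add compounds, 16 h at 37C, add LiveBLAzer B/G substrate, 2 h at RT, read fluorescence.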

Question: What does the source list for `CN(C)c1ccc(C(=C2C=CC(=[N+](C)C)C=C2)c2ccccc2)cc1`?
Answer: Potency [1]: inactive; Potency [2]: inactive; Potency [3]: inactive; outcome [4]: inactive; outcome [5]: inactive; Potency [6]: inactive; Potency [7]: inactive; Potency [8]: inactive; Potency [9]: inactive; Potency [10]: 195 nM (active); Potency [11]: 1.06 µM (active) and 13.7 nM (active); Potency [12]: 1.19 µM (active) and 7.7 nM (active); Potency [13]: 1.5 µM (active) and 10.9 nM (active); Potency [14]: 155 nM (active)

Question: Which Potency [1] does the source give for `O=C(O)c1cc(Cl)cc(Cl)c1` here?
Answer: inactive

Question: What about the Potency [2] of the same molecule?
Answer: inactive

Question: What about the Potency [3] of the same molecule?
Answer: inactive

Question: And the outcome [4]?
Answer: inactive

Question: And the outcome [5]?
Answer: inactive

Question: And the Potency [6]?
Answer: inactive

Question: What about the Potency [7] of the same molecule?
Answer: inactive

Question: And the Potency [8]?
Answer: inactive

Question: And the Potency [9]?
Answer: inactive

Question: What about the Potency [10] of the same molecule?
Answer: inactive

Question: And the Potency [11]?
Answer: inactive

Question: And the Potency [12]?
Answer: inactive

Question: What about the Potency [13] of the same molecule?
Answer: inactive

Question: What about the Potency [14] of the same molecule?
Answer: inactive

Question: What about the Potency [15] of the same molecule?
Answer: inactive

Question: What does the source list for `CCOC(=O)C(C)C(C)=O` (stereo unspecified)?
Answer: Potency [1]: inactive; Potency [2]: inactive; Potency [3]: inactive; outcome [4]: inactive; outcome [5]: inactive; Potency [6]: inactive; Potency [7]: inactive; Potency [8]: inactive; Potency [9]: inactive; Potency [10]: inactive; Potency [11]: inactive; Potency [12]: inactive; Potency [14]: inactive; Potency [15]: inactive

Question: Which Potency [1] does the source give for `CCCCCCCCCCCCCC[P+](CCCC)(CCCC)CCCC` here?
Answer: inactive

Question: What about the Potency [2] of the same molecule?
Answer: inactive

Question: What about the Potency [3] of the same molecule?
Answer: inactive

Question: What about the outcome [4] of the same molecule?
Answer: inactive

Question: And the outcome [5]?
Answer: inactive

Question: And the Potency [6]?
Answer: inactive

Question: What about the Potency [7] of the same molecule?
Answer: inactive

Question: What about the Potency [8] of the same molecule?
Answer: inactive

Question: And the Potency [10]?
Answer: 9.72 µM (active) and 4.9 µM (active)

Question: And the Potency [11]?
Answer: 192 nM (active) and 86.3 nM (active)

Question: What about the Potency [12] of the same molecule?
Answer: 85.8 nM (active) and 61.1 nM (active)

Question: And the Potency [13]?
Answer: 76.5 nM (active) and 54.5 nM (active)

Question: What about the Potency [14] of the same molecule?
Answer: 866 nM (active) and 977 nM (active)

Question: And the outcome [16]?
Answer: inactive

Question: And the Potency [15]?
Answer: 21.6 µM (active) and 6.11 µM (active)

Question: And the Potency [17]?
Answer: 2.16 µM (active) and 1.54 µM (active)

Question: Which Potency [1] does the source give for `CC(C)CCCCCCc1ccc(O)cc1` here?
Answer: inactive

Question: What about the Potency [2] of the same molecule?
Answer: inactive

Question: What about the Potency [3] of the same molecule?
Answer: inactive

Question: And the outcome [4]?
Answer: inactive

Question: What about the outcome [5] of the same molecule?
Answer: inactive

Question: And the Potency [6]?
Answer: inactive

Question: And the Potency [7]?
Answer: inactive

Question: What about the Potency [8] of the same molecule?
Answer: inactive

Question: What about the Potency [9] of the same molecule?
Answer: inactive

Question: What about the Potency [10] of the same molecule?
Answer: 25000 nM (active)

Question: What about the Potency [11] of the same molecule?
Answer: 21.1 µM (active) and 62.2 µM (active) and 27.3 µM (active)

Question: And the Potency [12]?
Answer: 11.9 µM (active) and 17.5 µM (active) and 30.6 µM (active)

Question: And the Potency [13]?
Answer: 21.1 µM (active) and 62.2 µM (active) and 27.3 µM (active)

Question: And the Potency [14]?
Answer: inactive

Question: What about the Potency [15] of the same molecule?
Answer: inactive

Question: With `Nc1nc(=S)c2[nH]cnc2[nH]1` as the molecule, how does the Potency [1] read?
Answer: inactive

Question: And the Potency [2]?
Answer: inactive

Question: And the Potency [3]?
Answer: inactive

Question: And the outcome [4]?
Answer: inactive

Question: And the outcome [5]?
Answer: inactive

Question: What about the Potency [6] of the same molecule?
Answer: inactive

Question: And the Potency [7]?
Answer: inactive

Question: What about the Potency [8] of the same molecule?
Answer: inactive

Question: What about the Potency [18] of the same molecule?
Answer: 23.9 µM (active) and 30.1 µM (active) and 43.6 µM (active)

Question: And the Potency [12]?
Answer: 1.88 µM (active) and 1.33 µM (active) and 686 nM (active)

Question: And the Potency [13]?
Answer: 1.33 µM (active) [middle of 4 runs]

Question: What about the Potency [14] of the same molecule?
Answer: 26.8 µM (active) and 1.95 µM (active)

Question: And the Potency [19]?
Answer: 16.9 µM (active) and 10.7 µM (active) and 6.92 µM (active)

Question: And the Potency [20]?
Answer: inactive

Question: What about the outcome [16] of the same molecule?
Answer: inactive

Question: And the Potency [15]?
Answer: inactive

Question: What about the Potency [17] of the same molecule?
Answer: inactive
